Assay outcomes deposited in PubChem by several laboratories.
Only some compounds are listed: those with a hit (about 1.6% of all), similar ones and a draw of the others.
A1 inh: inhibitors of the anti-apoptotic protein A1, read as caspase activation; MEF A1-2A-BIM cells, Caspase-Glo 3/7 luminescence, 3 h; percent of clofoctol response, vehicle zero; caspase activation, % (concentration not given with the values); 330,000 compounds, 0.066% hits;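 active = over half of replicate activation scores above 10%, or exactly half above 10 with the replicate mean above 10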
dFosB act: enhances mouse delta FosB homodimer DNA binding | P13346 | activation, % at 25 µM | AID 493131 | 340,000 compounds, 0.99% hits | purified delta FosB, TAMRA-CDK5 oligo fluorescence polarization; percent of positive-control signal above neutral wells;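 active = mean activation above about 17%, with every replicate also reaching it, limit read from the data, passing the limit was not always enough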
Beta2AR agonist: activates human beta-2 adrenergic receptor causing internalization | P07550 | Am2.2-beta2AR cells, FAP receptor internalization, flow cytometry | response, % (concentration not given with the values) | 340,000 compounds, 0.43% hits;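 active = response above a set limit, near 3 SD of response in nonfluorescent compounds, cut at about 42% in these data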
Target sequence (P07550 whole entry, looked up): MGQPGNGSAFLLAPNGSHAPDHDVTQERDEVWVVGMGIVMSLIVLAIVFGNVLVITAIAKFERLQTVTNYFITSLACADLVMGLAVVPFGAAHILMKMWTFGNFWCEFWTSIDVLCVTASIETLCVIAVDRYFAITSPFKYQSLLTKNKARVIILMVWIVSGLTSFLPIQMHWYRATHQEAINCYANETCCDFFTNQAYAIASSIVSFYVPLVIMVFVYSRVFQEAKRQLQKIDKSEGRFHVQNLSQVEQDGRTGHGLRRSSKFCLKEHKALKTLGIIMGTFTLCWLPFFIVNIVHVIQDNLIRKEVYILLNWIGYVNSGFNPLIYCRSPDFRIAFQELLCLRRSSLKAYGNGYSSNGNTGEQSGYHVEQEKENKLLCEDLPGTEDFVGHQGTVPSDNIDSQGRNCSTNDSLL
DYRK1A inh: inhibitors of rat Dyrk1A kinase; Q63470; ADP-Glo luminescence, NFATc1 peptide; inhibition, % at 12.5 µM; 310,000 compounds, 0.43% hits; AID 504441; in the data active = inhibition above about 50%
B2AR ag CP1: agonists of human beta-2 adrenergic receptor. 1,100 compounds, 25% hits. percent response (surface receptor), % at 10 µM. Am2.2-beta2AR cells, FAP surface receptor, flow cytometry; stronger effect = lower value. shares compounds with Beta2AR agonist;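 active = surface receptor percent response at or below 58%, roughly 3 SD from nonfluorescent compounds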
FAP fluor counter: flagged in Am2.2 fluorescence counterscreen for beta-2AR agonists; Am2.2 cells, FAP fluorogen flow cytometry; stronger effect = lower value; shares compounds with Beta2AR agonist; calls only at 10 µM; 1,100 tested, under 10 active;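 active = percent response below a set limit in fluorescence channel 1 and below 50% in channel 8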
A number is an active result; . = inactive; ? = inconclusive; / = no result shown; + = active, no number.

SMILES	A1 inh	dFosB act	Beta2AR agonist	DYRK1A inh	B2AR ag CP1	FAP fluor counter
Oc1ccccc1/C=N/Nc1nc2ccccc2o1	.	.	.	.	.	.
Cc1cc(S(=O)(=O)N2CCCCC2)ccc1OCC(=O)Nc1ccccc1	.	.	.	.	.	.
CC(=O)Nc1cc(C(=O)OC(C(=O)c2ccccc2)c2ccccc2)ccc1C (stereo not drawn)	.	.	121	.	22	.
COc1ccc(C)cc1NC(=O)NNC(=O)C(C)Oc1ccc(F)cc1Cl (stereo not drawn)	.	.	.	.	/	/
CCOC(=O)C1=C(C)N(CCCC(=O)O)C(=O)NC1c1ccc(Cl)cc1 (stereo not drawn)	.	.	.	.	/	/
O=S(=O)(Nc1ccc(-c2nnc(SCc3ccc(Cl)cc3)o2)cc1)c1ccccc1	.	.	43	.	.	.
Cc1ccc(SCC(=O)Nc2ccc(-c3nnc(-c4ccco4)o3)cc2)cc1	.	.	82	.	34	.
O=C(COc1ccc(F)c(Cl)c1)N1CCCCCCC1	.	.	.	.	/	/
CC1C/C(=N\NC(N)=S)c2cc(Cl)ccc2S1 (stereo not drawn)	.	.	.	.	.	.
COc1ccc(-c2nn(-c3ccccc3)cc2C(=O)N2c3ccc(C)cc3C3CN(C)CCC32)cc1 (stereo not drawn)	.	.	70	.	.	.
Cc1ccc(C)c2c(N)c3c(nc12)CCCCC3 (tested in a mixture with another compound)	.	.	.	.	/	/
COc1ccc(C(CCNCc2ccc(OC(C)C)cc2)c2ccccc2OC)cc1 (stereo not drawn)	.	.	.	.	54.1	.
NC(=O)CC(NC(=O)c1ccccc1)c1ccc(NCCCN2CCCC2=O)c([N+](=O)[O-])c1 (stereo not drawn)	.	.	90	.	36	.
COc1ccc(Nc2c3c(nc4ccccc24)CCC3)c(OC)c1	.	.	.	.	/	/
Cn1c(=N)n(CC(=O)c2ccc(Br)cc2)c2ccccc21	.	.	43	.	16	.
CSc1cccc(CN2CCC(n3nccc3NC(=O)C3CC3)CC2)c1	/	.	.	.	/	/
COc1ccc(CNCC(O)(c2ccc(Cl)cc2)c2ccc(Cl)cc2)cc1OC	.	.	.	.	/	/
Cc1ccc(Cn2c(=N)n(CC(=O)c3ccc([N+](=O)[O-])cc3)c3ccccc32)cc1	.	.	100	.	23	+
Cc1ccc(-n2nnc3c(SCC(=O)NCC4CCCO4)ncnc32)cc1 (stereo not drawn)	.	.	51	.	.	.
CC(=O)Nc1ccc(S(=O)(=O)NCCN2CCNC2=O)cc1Cl	.	.	.	.	/	/
CCOc1ccc2nc(N3C(=O)CNC3=S)sc2c1	.	.	.	.	.	.
Cc1ccccc1C(=O)OC1CCCN(C)C1 (stereo not drawn)	.	.	49	.	.	.
CCCCCCOC(=O)c1ccc(N)cc1	.	.	.	.	/	/
COCC(C)n1c(SCC(=O)Nc2c(C)n(C)n(-c3ccccc3)c2=O)nc2ccccc2c1=O (stereo not drawn)	.	.	.	.	/	/
O=C1NC[C@H](Cc2ccccc2)N(C[C@H]2CCCN2C[C@H](Cc2ccccc2)N2C[C@H](Cc3ccccc3)N(CC3CCCCCC3)C(=O)C2=O)C1=O	/	.	.	/	/	/
SMILES	A1 inh	dFosB act	Beta2AR agonist	DYRK1A inh	B2AR ag CP1	FAP fluor counter
CC(=O)Nc1ccc(-c2nnc(SCc3ccc(C)cc3)n2C)cc1	.	.	42	.	.	.
Cc1cccc(NC(=O)CN2C(=O)N/C(=C/c3cc(C)n(C(C)C)c3C)C2=O)c1	.	.	.	/	/	/
Cc1nn(-c2ccccn2)c2nc(-c3cccs3)cc(C(=O)NCc3ccco3)c12	.	.	43.4	.	.	.
COCCN(C(=O)CSc1nc2ccccc2c(=O)n1CCOC)c1c(N)n(Cc2ccccc2)c(=O)[nH]c1=O	.	.	.	.	/	/
Cc1cccc(C(=O)NNC(=O)C2CCN(C(=O)OC(C)(C)C)CC2)c1	.	.	.	.	/	/
Nc1nonc1-n1nnc(C(=O)N/N=C/c2ccccc2)c1CSc1ccc(Cl)cc1	.	.	.	.	/	/
CC1=NN(C(N)=S)C(=O)C1N=Nc1ccccc1O (stereo not drawn)	.	.	.	/	/	/
Cc1ncc(CN2CCCC(C(=O)Nc3ccc(-c4cccc(F)c4)cc3)C2)cn1 (stereo not drawn)	.	.	91	.	21	.
Cc1ccc(S(=O)(=O)N(C)CC(=O)N2CCN(c3ccccn3)CC2)cc1	.	.	99	.	16	.
CC(C)NOC(=O)c1ccc(Cl)cc1	.	.	.	.	/	/
COC(=O)c1cc2nc(-c3ccc(OC)c(OC)c3)cc(C(F)(F)F)n2n1	.	.	.	.	/	/
Cc1cc(N2CCN(C(=O)c3ccco3)CC2)n2nc(-c3cccc(Cl)c3)cc2n1	.	.	42	.	.	.
CCCOc1cccc(C(=O)Nc2cccc(NC(=O)c3ccco3)c2)c1	.	.	.	.	/	/
CN(Cc1ccccc1)C(=O)COC(=O)c1cc(=O)[nH]c2ccccc12	.	.	.	.	/	/
COc1ccc(CCC(=O)N2CCCC(Nc3ccc(C)c(C)c3)C2)cc1OC (stereo not drawn)	.	.	.	/	/	/
O=C(N/N=C/c1ccc(OC(=O)c2ccco2)cc1)c1ccncc1	.	.	.	.	/	/
CC(=O)Nc1ccc(Nc2cc(C(C)C)nc3c(-c4ccccc4)c(C)nn23)cc1	.	.	51.9	.	.	.
COc1ccc(C(=O)NCC2CCCO2)cc1 (stereo not drawn)	.	.	.	.	/	/
Cc1ccc(NC(=O)C(C)OC(=O)CCC2CCCCC2)cc1 (stereo not drawn)	.	.	.	.	/	/
CCOc1ccccc1N=NC1C(=O)N(C(N)=S)N=C1C (stereo not drawn)	.	.	.	.	.	.
CCCCn1c(=N)n(CC(=O)c2ccc([N+](=O)[O-])cc2)c2ccccc21	.	/	/	/	/	/
CCc1ccc(S(=O)(=O)/N=C2\C=CC(=O)c3ccccc32)cc1	.	/	/	/	/	/
CCN(CC)S(=O)(=O)c1ccc(Cl)c(NC(=O)c2ccccc2C)c1	.	.	.	.	/	/
CCn1c(COc2cccc(C)c2C)nnc1SCC(=O)Nc1cc(C)on1	.	?	.	.	/	/
CCN(CC)CCNC(=O)c1cc(-c2cccnc2)nc2ccc(S(=O)(=O)N3CCC(C)CC3)cc12	.	.	.	/	.	.
SMILES	A1 inh	dFosB act	Beta2AR agonist	DYRK1A inh	B2AR ag CP1	FAP fluor counter
Clc1ccc(Cl)c(OCCCCNCc2ccccc2)c1	.	.	46.1	.	.	.
CCc1ccc(OCCOCC(O)CNC(C)CC)cc1 (stereo not drawn)	.	.	74.2	.	.	.
O=C(COc1ccc(S(=O)(=O)N2CCCC2)cc1Cl)Nc1ccc2c(c1)OCO2	.	.	.	.	.	.
Cc1ccc(S(=O)(=O)N2CCN(C(=O)c3ccnn3C)CC2)cc1C	.	.	.	.	/	/
Cc1cccc(NC(=O)CSCC(=O)Nc2cc(Cl)ccc2N2CCOCC2)c1	.	.	.	.	/	/
NC(=O)c1cc(S(=O)(=O)N2CCOCC2)ccc1Sc1ccccc1N	/	.	.	.	/	/
O=C(Nc1ccc(-c2nc3ncccc3o2)cc1)c1ccc([N+](=O)[O-])o1	.	.	53	.	28	.
COc1ccccc1CCC(=O)OCC(=O)NC1CC1	.	.	.	.	/	/
